# PAFAH2 inh: PAFAH2 enzyme inhibitors, primary screen, biochemical, fluorescence polarization, human; Platelet-activating factor acetylhydrolase 2, cytoplasmic (Homo sapiens), Q99487; recombinant PAFAH2, FP-rhodamine activity probe; inhibition, % at 3.39 µM; 0.99% of 340,000 active; AID 492956, 2010;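 active = inhibition above the mean over all tested compounds plus 3 SD, cut at about 30% in these data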;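 also: inhibitors block probe labeling of enzyme so polarization drops; 0% = enzyme with DMSO and 100% = wells lacking PAFAH2 protein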
# rCAG binder: binders of r(CAG) RNA repeats, primary screen, biochemical, fluorescence; r(CAG) RNA repeat, TO-PRO-1 dye displacement fluorescence; inhibition, % at 3 µM; 1.3% of 370,000 active;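 active = inhibition above the plate cutoff, the mean of all test compounds on that plate plus 3 SD, cut at about 35% in these data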;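 also: 0% = DMSO alone and 100% = 100 µM mitoxantrone as full dye displacement; higher means more dye released from RNA so lower well fluorescence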
# EBNA-1 inhibitor: EBNA-1 DNA-binding inhibitors, primary screen, biochemical, fluorescence polarization. inhibition, % at 14.8 µM. 0.34% of 300,000 active. AID 1950, 2009; in the data active = inhibition above about 28%
# PAFAH1B3 inh: PAFAH1B3 enzyme inhibitors, primary screen, biochemical, fluorescence polarization, human; 0.28% of 340,000 active; inhibition, % at 3.39 µM; AID 492972, 2010; recombinant PAFAH1B3, FP-rhodamine probe;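 active = inhibition above the screen-wide average of all tested compounds plus 3 SD, cut at about 25% in these data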;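 also: 0% = enzyme with DMSO only and 100% = wells lacking PAFAH1B3 protein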
# PAFAH1B2 inh: PAFAH1B2 enzyme inhibitors, primary screen, biochemical, fluorescence polarization, human; recombinant PAFAH1B2, FP-rhodamine activity probe; inhibition, % at 3.39 µM; 1.2% of 340,000 active;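 active = inhibition above the mean of all tested compounds plus 3 SD, cut at about 24% in these data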;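 also: 0% = enzyme with DMSO and 100% = wells lacking PAFAH1B2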
# Target sequence (P68402 whole entry, looked up): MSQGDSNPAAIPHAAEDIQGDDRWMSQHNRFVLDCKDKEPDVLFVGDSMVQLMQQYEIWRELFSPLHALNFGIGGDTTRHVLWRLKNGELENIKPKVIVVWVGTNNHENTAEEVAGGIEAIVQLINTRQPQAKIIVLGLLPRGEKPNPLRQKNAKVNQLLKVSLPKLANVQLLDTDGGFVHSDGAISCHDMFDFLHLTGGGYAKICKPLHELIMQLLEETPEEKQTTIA
# ZTA DNA inh: ZTA (EBV) inhibition in EBNA-1 counter-screen; ZTA-DNA binding, fluorescence polarization; inhibition, % at 11 µM; 0.15% of 320,000 active; AID 2234; in the data active = inhibition above about 33%
# Target sequence (P03206 whole entry, looked up): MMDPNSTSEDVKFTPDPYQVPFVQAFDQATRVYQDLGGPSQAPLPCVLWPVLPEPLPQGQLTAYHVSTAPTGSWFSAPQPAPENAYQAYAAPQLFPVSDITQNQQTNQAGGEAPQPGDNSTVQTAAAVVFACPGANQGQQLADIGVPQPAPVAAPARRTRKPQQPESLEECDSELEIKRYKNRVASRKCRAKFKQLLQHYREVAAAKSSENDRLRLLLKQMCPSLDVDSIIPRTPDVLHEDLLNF
# ZTA inh confirm: EBV Zta binding to ZRE DNA, inhibitors, confirmation, biochemical, fluorescence polarization, triplicate | shares compounds with ZTA DNA inh | inhibition, % at 11.1 µM | 30% of 320 active | AID 2361, 2010;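 active = mean inhibition across triplicate runs above the hit threshold derived for the original primary screen, cut at about 33% in these data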;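 also: 0% = Zta with DMSO and 100% = wells lacking Zta protein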
# EBNA1 counter: EBNA-1 DNA-binding inhibition, counter-screen for ZTA inhibitor project, biochemical, fluorescence polarization; inhibition, % at 14.8 µM; 320 tested, under 10 active; shares compounds with ZTA DNA inh; AID 2362, 2010; call rule not given here
# An asterisk follows results filed as active; . = no result shown. The list is not random: actives were taken first. Their share in the collection is about 2.9%.
SMILES,PAFAH2 inh,rCAG binder,EBNA-1 inhibitor,PAFAH1B3 inh,PAFAH1B2 inh,ZTA DNA inh,ZTA inh confirm,EBNA1 counter
COc1ccc(OC)c(S(=O)(=O)N2CCC(c3cn4ccccc4n3)CC2)c1,.,7,.,.,.,.,.,.
CCN(CC)CCOC(=O)c1ccc(N/C=C(/C#N)c2nc(-c3cccc(OC)c3)cs2)cc1,.,1,-2,.,.,40*,3,-13
Nc1nc(N(Cc2ccccc2)Cc2ccccc2)nc(C(F)(F)F)n1,3,0,.,3,2,-18,.,.
COc1ccc(NC(=O)CCN2CCCC(C)C2)cc1 (stereo unspecified),2,-4,5,8,6,52*,1,-10
Cc1c(CN(C)C(=O)c2sc3cc(Cl)ccc3c2Cl)cnn1C,-8,-3,12,12,7,-5,.,.
Cc1ccc(C)c(NS(=O)(=O)c2ccccc2C)c1,-5,-4,.,2,2,.,.,.
CC(=O)N(/N=C1/C(=O)Nc2ccccc21)c1ccccc1,2,8,11,7,-2,1,.,.
O=C(CNC(=O)c1cccs1)OCc1ccc(Cl)cc1,3,1,7,4,3,18,.,.
C#CCOCCOCCOCCNc1nc(N2CCN(C(=O)CCCCCCCCCCNC(=O)[C@H]([C@@H](C)CC)n3cc(CCCCN=C(N)N)nn3)CC2)nc(N2CCN(C(=O)CCCCCCCCCCNC(=O)[C@@H]([C@H](C)O)n3cc(C)nn3)CC2)n1,0,.,4,-2,-1,68*,61*,1
CC(C)c1ccc(N)c(S(=O)(=O)O)c1,4,3,-1,6,6,5,.,.
CCc1nnc(NC(=O)CCC(=O)N2CCN(Cc3ccc(OC)c(F)c3)CC2)s1,-6,-5,-22,6,2,-8,.,.
CCCCCCCCCCCCCCCC[N+](C)(C)CCN(Cc1ccc(OC)cc1)c1ncccn1,14,.,6,11,2,35*,77*,3
C#CCOCCOCCOCCNc1nc(N2CCN(C(=O)CCCCCCCCCCNC(=O)[C@H](CCCCN)n3cc(C)nn3)CC2)nc(N2CCN(C(=O)CCCCCCCCCCNC(=O)[C@@H]([C@H](C)O)n3cc(C)nn3)CC2)n1,-5,.,12,4,-10,40*,3,2
Cn1nc(-c2ccc(Cl)cc2)nc2c(=O)n(C)c(=O)nc1-2,.,.,-21,.,.,49*,82*,-4
O=C(/C=C/c1ccco1)NC(=S)Nc1ccc(C(=O)O)cc1,0,19,-11,13,2,54*,38*,1
COc1ccc(Sc2nc3ccccc3n3c(C(F)(F)F)nnc23)cc1,1,-1,7,5,6,47*,-4,-3
O=C(Nn1c(C2CCC2)nc2ccccc2c1=O)c1cccs1,5,2,1,6,6,34*,0,-4
CCCC(=O)N1CCC(C(=O)NC2CCCc3ccccc32)CC1 (stereo unspecified),.,2,.,.,.,.,.,.
Cc1ccn(CC(C)C(=O)O)n1 (stereo unspecified),8,1,-12,7,6,166*,4,0
Cc1ccc(C(=O)Nc2ccc(C(=O)N/N=C/c3ccncc3)cc2)cc1,.,.,-2,.,.,47*,45*,-8
Cc1cccc(NC(=O)CCNC(=O)c2ccco2)c1,-7,4,3,0,0,44*,4,-9
CCOC(=O)c1cc2c(C)n(-c3ccc(N(C)C)cc3)c(C)c2cc(C(=O)OCC)c1=O,-7,-1,-6,10,4,160*,6,-1
CCN(CC)S(=O)(=O)c1ccc(C(=O)Nc2cc(S(=O)(=O)N3CCOCC3)ccc2N2CCN(C)CC2)cc1,9,2,.,0,-2,.,.,.
COc1ccc(Cn2ccc3ccc(-c4ccc5ccn(C(=O)C6CCC6)c5c4)cc32)cc1,.,17,.,.,.,.,.,.
CC1CCCC(NC(=O)COC(=O)c2cccc(S(=O)(=O)N3CCCCC3)c2)C1C (stereo unspecified),18,2,.,-3,5,41*,0,8
SMILES,PAFAH2 inh,rCAG binder,EBNA-1 inhibitor,PAFAH1B3 inh,PAFAH1B2 inh,ZTA DNA inh,ZTA inh confirm,EBNA1 counter
Cc1ccccc1OCCNC(=O)/C=C/c1ccccc1,0,2,-4,4,6,129*,-12,-4
CCC(=O)Nc1nc2ccc3sc(C)nc3c2s1,-3,3,11,-2,3,35*,-7,-4
O=C(Nc1ccc2c(c1)OCO2)C1Cc2c(-c3ccc(Cl)cc3)ccnc2O1 (stereo unspecified),.,5,.,.,.,.,.,.
COC(=O)C1=C(C)N(Cc2ccc(Cl)cc2)C(=S)NC1c1cccc(OC)c1 (stereo unspecified),.,2,.,.,.,.,.,.
C[C@H]1CCC(=O)N([C@H](COc2ccccc2)Cc2ccccc2)CC1,5,-6,14,4,5,40*,4,3
COCCCN(C(=O)c1cc2c(s1)CCCCC2)c1c(N)n(Cc2ccccc2)c(=O)[nH]c1=O,4,4,12,2,6,162*,15,0
Fc1c(F)c(F)c(N/N=C/c2c[nH]c3ccccc23)c(F)c1F,8,34,0,8,5,1,.,.

# Source: PubChem BioAssay
